Among the data in PubChem BioAssay (EPA / NIEHS) are outcome and AC50 values, retold here.

The target in assay [1] is human Matrix Metalloproteinase-3 (MMP3), MMP3 (gene 4314) (UniProt P08254). Description: NVS_ENZ_hMMP3: NovaScreen (NVS) Enzymatic Assay for human Matrix Metalloproteinase-3 (MMP3) (AID 2283185). Summed up:
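Cell-free recombinant human MMP3 activity, fluorescence intensity read 1 h after dosing. Primary screen duplicate at 25 uM, actives retested in concentration series; loss of signal vs DMSO baseline.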

Assay [2] concerns the target human Phosphodiesterase 4A1 (PDE4A1), PDE4A (gene 5141) (UniProt P27815). Description: NVS_ENZ_hPDE4A1: NovaScreen (NVS) Enzymatic Assay for human Phosphodiesterase 4A1 (PDE4A1) (AID 2283191). Summed up:
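Cell-free recombinant human PDE4A1 with fluorescent substrate; product separated by electrophoretic mobility shift, 1 h. Screened at 25 uM, then up to 50 uM in concentration-response; loss of signal fitted against DMSO.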

The target of assay [3] is human Phosphoinositide 3-kinase alpha (PI3Ka), PIK3CA (gene 5290) (UniProt P42336). Description: NVS_ENZ_hPI3Ka: NovaScreen (NVS) Enzymatic Assay for human Phosphoinositide 3-kinase alpha (PI3Ka) (AID 2283196). The gist of the method: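 Enzyme activity as fluorescence after mobility-shift separation of substrate and product, 1 h reaction, recombinant human PI3Kα; concentration-response to 50 uM max for chemicals passing a 25 uM duplicate screen.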
human Phosphoinositide 3-kinase alpha (PI3Ka), PIK3CA (gene 5290), sequence (P42336 whole entry, looked up): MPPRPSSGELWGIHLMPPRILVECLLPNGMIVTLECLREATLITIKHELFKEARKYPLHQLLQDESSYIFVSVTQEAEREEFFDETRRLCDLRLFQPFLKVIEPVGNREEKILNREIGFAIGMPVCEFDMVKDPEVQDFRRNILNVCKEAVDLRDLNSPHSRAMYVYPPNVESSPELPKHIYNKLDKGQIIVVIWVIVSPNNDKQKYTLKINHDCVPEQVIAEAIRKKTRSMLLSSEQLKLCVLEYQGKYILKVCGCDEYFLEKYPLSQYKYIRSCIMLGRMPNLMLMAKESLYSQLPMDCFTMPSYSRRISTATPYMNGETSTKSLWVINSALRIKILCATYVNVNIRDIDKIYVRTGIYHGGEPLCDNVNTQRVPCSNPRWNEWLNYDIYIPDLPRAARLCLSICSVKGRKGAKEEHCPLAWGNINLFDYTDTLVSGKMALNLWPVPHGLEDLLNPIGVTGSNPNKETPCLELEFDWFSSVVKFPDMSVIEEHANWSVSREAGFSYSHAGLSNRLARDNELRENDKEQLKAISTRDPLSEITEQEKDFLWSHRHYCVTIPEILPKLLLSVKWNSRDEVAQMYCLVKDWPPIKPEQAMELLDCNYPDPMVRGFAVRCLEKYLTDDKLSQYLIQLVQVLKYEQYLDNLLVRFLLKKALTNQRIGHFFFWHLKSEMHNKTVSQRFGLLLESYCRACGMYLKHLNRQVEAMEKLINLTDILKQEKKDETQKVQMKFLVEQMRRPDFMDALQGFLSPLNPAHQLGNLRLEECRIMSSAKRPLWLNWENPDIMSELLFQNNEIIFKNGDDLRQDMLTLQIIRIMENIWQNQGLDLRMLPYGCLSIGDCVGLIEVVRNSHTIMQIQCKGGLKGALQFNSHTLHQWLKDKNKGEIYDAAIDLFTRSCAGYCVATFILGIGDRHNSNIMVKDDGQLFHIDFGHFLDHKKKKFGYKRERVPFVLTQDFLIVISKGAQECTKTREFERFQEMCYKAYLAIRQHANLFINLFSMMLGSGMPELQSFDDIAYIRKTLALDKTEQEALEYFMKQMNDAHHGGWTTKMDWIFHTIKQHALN

The target of assay [4] is human Mitogen- and Stress-activated Protein Kinase-1 (Msk1), RPS6KA5 (gene 9252) (UniProt O75582). Description: NVS_ENZ_hMsk1: NovaScreen (NVS) Enzymatic Assay for human Mitogen- and Stress-activated Protein Kinase-1 (Msk1) (AID 2283187). Summed up: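 Recombinant kinase with fluorescent substrate; product separated by electrophoretic mobility shift, read 1 h after dosing. Screened in duplicate at 25 uM; hits (e.g. ≥30% inhibition) tested in concentration–response up to 50 uM. DMSO baseline.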

The target in assay [5] is cAMP-dependent protein kinase catalytic subunit alpha (Homo sapiens) (UniProt P17612). As to the kind of experiment: NVS_ENZ_hPKA: NovaScreen (NVS) Enzymatic Assay for human Protein Kinase A (PKA) (AID 2283192). The gist of the method: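 Recombinant human PKA with specific fluorescent substrate, product separated by electrophoretic mobility shift, read 1 h after dosing. Primary screen at 25 uM in duplicate; actives then run in concentration-response up to 50 uM, activity relative to DMSO.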

The target in assay [6] is human Phosphodiesterase 5 (PDE5), PDE5A (gene 8654) (UniProt O76074). As to the kind of experiment: NVS_ENZ_hPDE5: NovaScreen (NVS) Enzymatic Assay for human Phosphodiesterase 5 (PDE5) (AID 2283194). Summed up:
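Recombinant human PDE5 with specific substrate, read 1 h after dosing by fluorescence with electrophoretic mobility-shift separation of substrate and product. Initial single-concentration duplicate screen at 25 uM, actives followed in concentration series; loss of activity versus DMSO.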

Assay [7] concerns the target human Matrix Metalloproteinase-7 (MMP7), MMP7 (gene 4316) (UniProt P09237). As to the kind of experiment: NVS_ENZ_hMMP7: NovaScreen (NVS) Enzymatic Assay for human Matrix Metalloproteinase-7 (MMP7) (AID 2283183). Summed up:
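Cell-free fluorescence enzymatic assay read 1 h after compound addition, activity loss analyzed against DMSO. Primary duplicate testing at 25 uM; compounds meeting threshold rerun in singleton concentration-response up to 50 uM.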

The target in assay [8] is human Matrix Metalloproteinase-9 (MMP9), MMP9 (gene 4318) (UniProt P14780). As to the kind of experiment: NVS_ENZ_hMMP9: NovaScreen (NVS) Enzymatic Assay for human Matrix Metalloproteinase-9 (MMP9) (AID 2283190).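 Further: cell-free recombinant MMP9 protease activity read by fluorescent substrate signal; active means inhibition seen as loss of fluorescence signal versus DMSO.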 The gist of the method: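 Cell-free fluorescence-intensity enzyme activity assay using extracted protein, read 1 h after dosing. Loss of signal versus DMSO baseline indicates inhibition; primary screen in duplicate at 25 uM, actives followed up in concentration series.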
human Matrix Metalloproteinase-9 (MMP9), MMP9 (gene 4318), sequence (P14780 whole entry, looked up): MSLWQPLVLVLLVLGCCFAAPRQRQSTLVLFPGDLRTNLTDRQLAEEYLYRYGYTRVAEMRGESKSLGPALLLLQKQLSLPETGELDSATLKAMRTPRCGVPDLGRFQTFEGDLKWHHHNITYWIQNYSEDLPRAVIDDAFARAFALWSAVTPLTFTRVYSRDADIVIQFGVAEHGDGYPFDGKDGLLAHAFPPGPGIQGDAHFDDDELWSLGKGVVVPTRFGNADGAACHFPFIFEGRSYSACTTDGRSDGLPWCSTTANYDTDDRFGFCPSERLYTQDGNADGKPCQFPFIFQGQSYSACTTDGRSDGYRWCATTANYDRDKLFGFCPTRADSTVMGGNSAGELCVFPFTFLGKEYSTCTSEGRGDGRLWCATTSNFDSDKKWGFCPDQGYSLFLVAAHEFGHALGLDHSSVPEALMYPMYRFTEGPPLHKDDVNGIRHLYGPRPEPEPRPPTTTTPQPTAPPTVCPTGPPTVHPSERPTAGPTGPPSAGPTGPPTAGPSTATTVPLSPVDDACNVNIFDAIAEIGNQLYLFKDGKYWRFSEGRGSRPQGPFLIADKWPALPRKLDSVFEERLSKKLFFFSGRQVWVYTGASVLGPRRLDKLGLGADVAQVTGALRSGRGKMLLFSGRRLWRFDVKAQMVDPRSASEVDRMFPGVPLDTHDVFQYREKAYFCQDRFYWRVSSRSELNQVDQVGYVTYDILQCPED

The target of assay [9] is Tyrosine-protein phosphatase non-receptor type 11 (Homo sapiens) (UniProt Q06124). As to the kind of experiment: NVS_ENZ_hPTPN11: NovaScreen (NVS) Enzymatic Assay for human Protein Tyrosine Phosphatase Non-receptor Type 11 (PTPN11) (AID 2283202). Summed up: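 Recombinant human PTPN11 activity on a fluorescent substrate, with substrate/product separated by electrophoretic mobility shift; read 0.5 h after dosing, loss of signal vs DMSO. Duplicate 25 uM screen, then concentration-response up to 50 uM.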

Assay [10] addresses Tyrosine-protein phosphatase non-receptor type 12 (Homo sapiens) (UniProt Q05209). Description: NVS_ENZ_hPTPN12: NovaScreen (NVS) Enzymatic Assay for human Protein Tyrosine Phosphatase Non-receptor Type 12 (PTPN12) (AID 2283204). The gist of the method:
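Single-concentration duplicates (25 uM) preceded singleton concentration-response up to 50 uM for chemicals passing threshold. Cell-free recombinant PTPN12 activity was read 1.33 h after dosing via fluorescence after mobility-shift separation; loss of signal versus DMSO.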

The target in assay [11] is human Protein Tyrosine Phosphatase Non-receptor Type 4 (PTPN4), PTPN4 (gene 5775) (UniProt P29074). Description: NVS_ENZ_hPTPN4: NovaScreen (NVS) Enzymatic Assay for human Protein Tyrosine Phosphatase Non-receptor Type 4 (PTPN4) (AID 2283208). Summed up: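 Cell-free assay of PTPN4 expressed in Sf9 cells, using a fluorescent substrate with product separated by mobility shift; read 1.33 h after dosing. Single-point screen at 25 uM, then concentration-response up to 50 uM. Loss of signal relative to DMSO.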
human Protein Tyrosine Phosphatase Non-receptor Type 4 (PTPN4), PTPN4 (gene 5775), sequence (P29074 whole entry, looked up): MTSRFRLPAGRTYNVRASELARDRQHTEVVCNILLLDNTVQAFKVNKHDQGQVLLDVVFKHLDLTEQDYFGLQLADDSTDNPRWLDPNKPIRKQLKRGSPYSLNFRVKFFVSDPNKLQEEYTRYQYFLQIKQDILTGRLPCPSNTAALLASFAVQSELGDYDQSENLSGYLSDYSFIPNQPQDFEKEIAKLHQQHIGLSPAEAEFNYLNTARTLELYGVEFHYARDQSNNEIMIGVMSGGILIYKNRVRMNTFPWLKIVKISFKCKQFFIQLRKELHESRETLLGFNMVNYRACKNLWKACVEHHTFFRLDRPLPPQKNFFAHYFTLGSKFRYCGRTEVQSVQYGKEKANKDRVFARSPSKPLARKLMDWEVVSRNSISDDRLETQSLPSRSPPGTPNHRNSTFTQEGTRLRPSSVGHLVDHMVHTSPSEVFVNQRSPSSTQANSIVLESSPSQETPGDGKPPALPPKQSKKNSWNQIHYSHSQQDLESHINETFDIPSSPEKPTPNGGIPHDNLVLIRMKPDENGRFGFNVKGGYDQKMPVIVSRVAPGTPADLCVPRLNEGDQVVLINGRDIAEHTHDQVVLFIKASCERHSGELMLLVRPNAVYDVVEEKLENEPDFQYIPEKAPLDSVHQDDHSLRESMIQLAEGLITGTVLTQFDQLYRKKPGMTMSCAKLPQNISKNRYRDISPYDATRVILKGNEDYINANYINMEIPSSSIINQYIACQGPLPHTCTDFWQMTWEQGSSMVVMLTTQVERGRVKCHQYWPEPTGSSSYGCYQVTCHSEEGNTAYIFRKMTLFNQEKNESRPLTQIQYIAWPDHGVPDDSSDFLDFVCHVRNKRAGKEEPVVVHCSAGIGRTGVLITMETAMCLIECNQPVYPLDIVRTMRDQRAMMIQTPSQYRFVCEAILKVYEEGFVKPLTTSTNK

In assay [12] the target is human Protein Tyrosine Phosphatase Non-receptor Type 9 (PTPN9), PTPN9 (gene 5780) (UniProt P43378). As to the kind of experiment: NVS_ENZ_hPTPN9: NovaScreen (NVS) Enzymatic Assay for human Protein Tyrosine Phosphatase Non-receptor Type 9 (PTPN9) (AID 2283209). Summed up:
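Sf9-expressed enzyme in a cell-free assay, fluorescence read 1.33 h after dosing with mobility-shift separation of substrate and product. Tested at 25 uM in duplicate, then up to 50 uM; signal loss versus DMSO.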

In assay [13] the target is human Protein Tyrosine Phosphatase Non-receptor Type 6 (PTPN6), PTPN6 (gene 5777) (UniProt P29350). Description: NVS_ENZ_hPTPN6: NovaScreen (NVS) Enzymatic Assay for human Protein Tyrosine Phosphatase Non-receptor Type 6 (PTPN6) (AID 2283210). The gist of the method: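 Cell-free assay with recombinant PTPN6 expressed in SF9 cells, fluorescent substrate, product separated from substrate by electrophoretic mobility shift; read 1.33 hours after dosing. Primary screen in duplicate at 25 uM, actives retested in concentration series; DMSO baseline.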

Assay [14] has as its target Serine/threonine-protein phosphatase PP1-alpha catalytic subunit (Homo sapiens) (UniProt P62136). As to the kind of experiment: NVS_ENZ_hPPP1CA: NovaScreen (NVS) Enzymatic Assay for human Protein Phosphatase 1 Aatalytic subunit Alpha (PPP1CA) (AID 2283200). The gist of the method: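 Recombinant enzyme activity read by fluorescence with electrophoretic mobility shift separating substrate from product, 1.33 h after dosing; loss of signal vs DMSO baseline. Primary screen in duplicate at 25 uM; actives retested in concentration-response up to 50 uM.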

Assay [15] concerns the target human Phosphodiesterase 10 (PDE10), PDE10A (gene 10846) (UniProt Q9Y233). Description: NVS_ENZ_hPDE10: NovaScreen (NVS) Enzymatic Assay for human Phosphodiesterase 10 (PDE10) (AID 2283195). The gist of the method: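 PDE10A, cell-free; 1 h incubation; fluorescence intensity + electrophoretic mobility shift separating substrate/product; DMSO = baseline; 25 uM duplicate primary, CRC up to 50 uM.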

The target of assay [16] is Tyrosine-protein phosphatase non-receptor type 13 (Homo sapiens) (UniProt Q12923). As to the kind of experiment: NVS_ENZ_hPTPN13: NovaScreen (NVS) Enzymatic Assay for human Protein Tyrosine Phosphatase Non-receptor Type 13 (PTPN13) (AID 2283205). Summed up: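 Cell-free assay of recombinant human PTPN13 with a fluorescent substrate, product separated by electrophoretic mobility shift and read 0.5 h after dosing. Primary screen at 25 uM in duplicate, then concentration-response up to 50 uM. Loss of signal fitted against DMSO.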

Assay [17] deals with human Protein Phosphatase, Mg2+/Mn2+ Dependent 1A (PPM1A), PPM1A (gene 5494) (UniProt P35813). Description: NVS_ENZ_hPPM1A: NovaScreen (NVS) Enzymatic Assay for human Protein Phosphatase, Mg2+/Mn2+ Dependent 1A (PPM1A) (AID 2283198). Summed up: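 Cell-free recombinant PPM1A phosphatase assay with fluorescent substrate, read 1 h after dosing by electrophoretic mobility shift. Chemicals screened in duplicate at 25 uM, then in concentration-response up to 50 uM; loss of activity versus DMSO.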

The target of assay [18] is human Matrix Metalloproteinase-2 (MMP2), MMP2 (gene 4313) (UniProt P08253). As to the kind of experiment: NVS_ENZ_hMMP2: NovaScreen (NVS) Enzymatic Assay for human Matrix Metalloproteinase-2 (MMP2) (AID 2283184). Summed up: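 Cell-free recombinant MMP2 activity with a fluorescent substrate, read 1 h after dosing. Primary screen in duplicate at 25 uM; actives then run in concentration series; loss of signal fitted versus DMSO.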

Assay [19] addresses human Protein Tyrosine Phosphatase Non-receptor Type 1 (PTPN1), PTPN1 (gene 5770) (UniProt P18031). As to the kind of experiment: NVS_ENZ_hPTPN1: NovaScreen (NVS) Enzymatic Assay for human Protein Tyrosine Phosphatase Non-receptor Type 1 (PTPN1) (AID 2283201). The gist of the method:
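Cell-free fluorogenic-substrate activity assay on recombinant enzyme, read 1.33 h after dosing by fluorescence and electrophoretic mobility shift; loss of signal vs DMSO baseline. Primary screen in duplicate at 25 uM, hits then run in concentration-response up to 50 uM.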

The target of assay [20] is Tyrosine-protein phosphatase non-receptor type 14 (Homo sapiens) (UniProt Q15678). Description: NVS_ENZ_hPTPN14: NovaScreen (NVS) Enzymatic Assay for human Protein Tyrosine Phosphatase Non-receptor Type 14 (PTPN14) (AID 2283206). Summed up: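 Cell-free recombinant human PTPN14 with fluorescent substrate, read 0.5 h after dosing by fluorescence and electrophoretic mobility shift separating substrate from product. Primary screen at 25 uM in duplicate; hits run to 50 uM maximum; loss of signal versus DMSO.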

Results filed as inconclusive are left out. The source holds several records for some structures; these can differ, active in one and inactive in another. Calls of active or inactive are those of the source. How the source made its calls: active means hit-call score of the fitted dose curve at least 0.9, where 1 is the maximum; inconclusive means response in the unintended direction; inactive means score below 0.9.

human Phosphodiesterase 4A1 (PDE4A1), PDE4A (gene 5141), sequence (P27815 whole entry, looked up): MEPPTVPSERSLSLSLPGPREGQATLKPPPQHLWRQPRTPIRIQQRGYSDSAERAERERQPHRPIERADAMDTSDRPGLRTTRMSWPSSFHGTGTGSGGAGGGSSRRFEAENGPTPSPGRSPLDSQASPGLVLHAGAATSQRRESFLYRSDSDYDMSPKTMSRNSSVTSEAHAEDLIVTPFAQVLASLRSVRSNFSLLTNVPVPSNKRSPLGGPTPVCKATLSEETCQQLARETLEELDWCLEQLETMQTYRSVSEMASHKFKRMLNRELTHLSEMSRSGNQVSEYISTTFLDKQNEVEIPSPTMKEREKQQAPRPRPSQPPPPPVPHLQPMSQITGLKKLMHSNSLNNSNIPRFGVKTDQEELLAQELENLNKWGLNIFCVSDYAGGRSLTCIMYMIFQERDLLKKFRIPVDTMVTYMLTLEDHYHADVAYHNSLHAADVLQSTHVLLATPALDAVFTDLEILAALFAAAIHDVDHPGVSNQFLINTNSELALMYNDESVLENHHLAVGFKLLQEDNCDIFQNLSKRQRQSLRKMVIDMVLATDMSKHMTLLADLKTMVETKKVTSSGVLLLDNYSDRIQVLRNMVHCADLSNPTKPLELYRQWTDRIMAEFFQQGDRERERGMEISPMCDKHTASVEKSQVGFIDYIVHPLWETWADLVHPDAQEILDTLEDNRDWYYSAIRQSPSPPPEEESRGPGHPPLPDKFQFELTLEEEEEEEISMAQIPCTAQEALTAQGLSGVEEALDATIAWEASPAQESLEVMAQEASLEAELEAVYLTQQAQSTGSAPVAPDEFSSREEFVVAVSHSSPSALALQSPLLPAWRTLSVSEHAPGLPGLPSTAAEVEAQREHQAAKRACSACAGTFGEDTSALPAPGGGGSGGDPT
Serine/threonine-protein phosphatase PP1-alpha catalytic subunit (Homo sapiens), sequence (P62136 whole entry, looked up): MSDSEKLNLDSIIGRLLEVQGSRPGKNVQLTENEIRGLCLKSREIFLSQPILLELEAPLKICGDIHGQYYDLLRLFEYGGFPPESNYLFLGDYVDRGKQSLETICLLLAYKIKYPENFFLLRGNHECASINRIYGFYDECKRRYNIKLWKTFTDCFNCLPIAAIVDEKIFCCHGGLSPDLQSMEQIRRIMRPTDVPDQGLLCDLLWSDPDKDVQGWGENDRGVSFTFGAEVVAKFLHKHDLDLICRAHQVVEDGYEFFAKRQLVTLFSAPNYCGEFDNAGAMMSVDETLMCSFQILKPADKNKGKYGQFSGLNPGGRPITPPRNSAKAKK
human Phosphodiesterase 10 (PDE10), PDE10A (gene 10846), sequence (Q9Y233 whole entry, looked up): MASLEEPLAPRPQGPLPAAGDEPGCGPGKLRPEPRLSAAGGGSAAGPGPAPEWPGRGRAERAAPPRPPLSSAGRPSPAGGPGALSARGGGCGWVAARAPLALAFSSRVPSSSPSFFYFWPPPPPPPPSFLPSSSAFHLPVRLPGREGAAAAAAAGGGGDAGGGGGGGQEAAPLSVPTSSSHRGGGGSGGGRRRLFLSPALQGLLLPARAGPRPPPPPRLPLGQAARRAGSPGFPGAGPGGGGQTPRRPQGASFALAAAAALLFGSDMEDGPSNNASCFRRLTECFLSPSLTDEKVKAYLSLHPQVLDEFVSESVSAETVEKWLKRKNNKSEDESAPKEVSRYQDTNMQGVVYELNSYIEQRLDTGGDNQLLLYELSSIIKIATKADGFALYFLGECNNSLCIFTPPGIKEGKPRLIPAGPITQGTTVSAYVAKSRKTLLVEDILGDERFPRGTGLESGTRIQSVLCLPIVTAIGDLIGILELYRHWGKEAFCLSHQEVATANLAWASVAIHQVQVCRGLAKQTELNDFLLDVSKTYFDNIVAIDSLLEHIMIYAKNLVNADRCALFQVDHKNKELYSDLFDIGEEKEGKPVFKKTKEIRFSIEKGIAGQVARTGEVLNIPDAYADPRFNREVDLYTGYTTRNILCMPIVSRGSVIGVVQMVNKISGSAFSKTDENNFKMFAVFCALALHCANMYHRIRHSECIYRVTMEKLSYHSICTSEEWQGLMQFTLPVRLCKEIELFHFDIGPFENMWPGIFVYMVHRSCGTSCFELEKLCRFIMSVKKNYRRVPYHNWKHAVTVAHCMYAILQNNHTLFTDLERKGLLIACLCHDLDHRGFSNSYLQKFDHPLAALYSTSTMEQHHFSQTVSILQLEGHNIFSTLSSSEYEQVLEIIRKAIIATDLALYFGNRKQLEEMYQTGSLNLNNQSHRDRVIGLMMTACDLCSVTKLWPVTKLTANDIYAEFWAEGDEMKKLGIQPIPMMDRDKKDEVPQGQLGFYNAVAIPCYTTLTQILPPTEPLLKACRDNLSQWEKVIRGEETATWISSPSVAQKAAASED

Consider `C[C@]12C[C@H](O)[C@H]3[C@@H](CCC4=CC(=O)CC[C@@]43C)[C@@H]1CC[C@@H]2C(=O)CO`, for which, in assay [1], the result was inactive.

With `CCNc1nc(N)nc(Cl)n1`, the AC50 (commonly the midpoint of the concentration-response curve, whichever way the signal moves) in assay [2] is 25 µM (active).

On to `N#CSCSc1nc2ccccc2s1`, for which, in assay [3], the compound was called inactive.

Consider `O=C(c1ccc(O)cc1O)c1ccc(O)cc1O`, for which the results for the AC50 in assay [4] and in assay [6] were 24.1 µM (active) and 22 µM (active), respectively. Further, the call in assay [5] was inactive.

In the case of `Oc1ccc(C(c2ccc(O)cc2)C(Cl)(Cl)Cl)cc1`, the outcome in [7], in [8] and in assay [9] was inactive. Besides, the AC50 in assay [3] is 29.1 µM (active).

As to `CCCN(CCC)c1c([N+](=O)[O-])cc(C(F)(F)F)c(N)c1[N+](=O)[O-]`, the result in [10], in [11] and in assay [13] was inactive. The AC50 in assay [12] was 19.9 µM (active).

With `CN(C)C(=O)Nc1ccc(Cl)c(Cl)c1`, the call in assay [1] and in assay [14] was inactive.

With `CCC(C)OC(=O)N1CCCCC1CCO` (stereo not drawn), the compound was called inactive in assay [15], in [11] and in assay [12].

For the compound `COC(=O)c1ccccc1S(=O)(=O)NC(=O)Nc1nc(OC(F)F)cc(OC(F)F)n1`, the result in assay [5] was inactive.

With `c1ccc(Nc2ccccc2)cc1`, the compound was called inactive in [14] and in assay [11].

Consider `O=C(Nc1ccc([N+](=O)[O-])cc1Cl)c1cc(Cl)ccc1O`, for which, in [14], the result was inactive. For the same compound, the AC50 in [16] is 18.7 µM (active).

Turning to `C=CCOC(Cn1ccnc1)c1ccc(Cl)cc1Cl` (stereo not drawn), the concentration at half-maximal activity (AC50) in [7] is 9.22 µM (active); in assay [8], 18.6 µM (active). Besides, in assay [2], the compound was classed as inactive.

Turning to `CSC(=O)c1cccc2nnsc12`, the call in [2], in [6] and in [11] was inactive.

For the compound `CC(=O)S[C@@H]1CC2=CC(=O)CC[C@]2(C)[C@H]2CC[C@@]3(C)[C@@H](CC[C@@]34CCC(=O)O4)[C@H]12`, the concentration at half-maximal activity (AC50) in assay [15] was 14.4 µM (active).

Turning to `CCCOC(=O)NCCCN(C)C`, the compound was classed as inactive in assay [1].

`CCOC(=O)NCCOc1ccc(Oc2ccccc2)cc1`: the compound was classed as inactive in [7].

`COc1nc(C)nc(NC(=O)NS(=O)(=O)c2ccccc2OCCCl)n1`: in [8], the half-maximal activity concentration (AC50) was 4.32 µM (active). Besides, the compound was called inactive in assay [11] and in assay [12].

In the case of `CC(C)(c1ccc(O)cc1)c1ccc(O)cc1`, the compound was called inactive in assay [7], in [1], in [3] and in [17]. Moreover, the AC50 in assay [3] is 25.4 µM (active).

Turning to `OB(O)O`, the call in assay [14] was inactive.

For `CCCCCOC(=O)COc1cc(N2C(=O)C3=C(CCCC3)C2=O)c(F)cc1Cl`, in assay [18], the call was inactive.

`S=C([S-])NCCNC(=S)[S-].[Mn+2]`: the call in assay [7], in assay [8] and in assay [3] was inactive. The AC50 in assay [4] is 2.09 µM (active); in assay [2] it was 16.7 µM (active); in [5] it was 25 µM (active); in assay [15], 25 µM (active); in assay [19], 0.831 µM (active); in assay [9] it was 0.144 µM (active). The concentration at half-maximal activity (AC50) is 0.479 µM (active) in assay [10]; 0.594 µM (active) in [16]; 13.8 µM (active) in [20]; 0.0035 µM (active) in [11]; 0.00231 µM (active) in [12]; 34.7 µM (active) in assay [13].
